High-throughput results (PubChem BioAssay)
An excerpt weighted towards active compounds, which were near 2.4% of everything screened.
L3MBTL1 block – inhibitors of human L3MBTL1; actives 0.66% (n = 230,000); AID 485360; Q9Y468; Potency, µM (highest dose often 57.1 µM), for the others: at the top dose activity, negative = inhibition, most hits filed as inhibitors; AlphaScreen L3MBTL1–H3K9me1 peptide binding; further: on the % scale 0 is the no-effect control and ±100 the full control effect; nearly all actives have a fitted effect of over 60% in size
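First, the protein-peptide complex forms for 30 min at room temperature (L3MBTL1 50 nM, biotinylated H3K9me1 peptide 75 nM). Next, compounds are pin-transferred and incubated 30 min. Finally, AlphaScreen beads are added and read after 30 min.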
Pol iota inh – inhibitors of human DNA polymerase iota; Q9UNA4; Potency, µM (highest dose often 115 µM), for the others: top-dose activity, negative = inhibition, usual class: inhibitors; Pol iota fluorescent replication assay, 10 min; actives 1% (n = 390,000); AID 588590
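Fluorescent replication assay read twice, at 0 min and 10 min after adding 50 nM (final) substrate. Enzyme (10 nM) and compounds were first incubated 15 min at room temperature; enzyme-free buffer wells were negative controls.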
Pol eta inh – blocks human DNA polymerase eta activity; recombinant Pol eta, fluorescent DNA replication assay; Potency, µM (titrated, usually from 114 µM), for the others: at the top dose activity change, negative = inhibition, most hits filed as inhibitors; actives 1.2% (n = 390,000); Q9Y253; AID 588591; further: on the % scale 0 is the no-effect control and ±100 the full control effect
Target sequence (Q9Y253 whole entry, looked up): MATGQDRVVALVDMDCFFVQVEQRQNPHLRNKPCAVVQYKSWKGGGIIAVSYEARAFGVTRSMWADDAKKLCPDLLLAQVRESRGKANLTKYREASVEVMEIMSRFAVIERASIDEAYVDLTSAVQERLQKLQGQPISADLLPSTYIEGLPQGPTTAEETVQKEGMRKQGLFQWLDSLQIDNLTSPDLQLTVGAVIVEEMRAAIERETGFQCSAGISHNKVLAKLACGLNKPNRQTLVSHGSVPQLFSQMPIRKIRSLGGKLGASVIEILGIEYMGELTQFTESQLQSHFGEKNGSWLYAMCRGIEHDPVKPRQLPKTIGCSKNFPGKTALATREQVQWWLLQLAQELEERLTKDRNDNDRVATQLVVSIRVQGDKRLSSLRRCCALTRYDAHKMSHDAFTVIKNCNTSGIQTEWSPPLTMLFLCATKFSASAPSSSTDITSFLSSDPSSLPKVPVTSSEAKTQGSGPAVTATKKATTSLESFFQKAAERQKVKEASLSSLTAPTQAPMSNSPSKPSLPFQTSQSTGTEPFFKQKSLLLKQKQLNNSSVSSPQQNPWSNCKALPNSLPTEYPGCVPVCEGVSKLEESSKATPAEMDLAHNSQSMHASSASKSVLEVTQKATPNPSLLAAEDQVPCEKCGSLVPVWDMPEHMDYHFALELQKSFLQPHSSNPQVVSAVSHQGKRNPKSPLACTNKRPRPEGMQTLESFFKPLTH
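Pol eta (10 nM) was preincubated with compounds for 15 min at room temperature, after which fluorescent replication substrate (50 nM final) was added to start the reaction. Fluorescence was read kinetically at 0 and 10 min.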
Pol kappa inh – inhibitors of human DNA polymerase kappa; purified Pol kappa, fluorescent DNA synthesis assay, 10 min; AID 588579; actives 0.53% (n = 400,000); Potency, µM (titrated, usually from 107 µM), for inactives: top-dose activity, negative = inhibition, usual class: inhibitors; further: on the % scale 0 is the no-effect control and ±100 the full control effect
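First, compounds were pin-transferred onto 10 nM Pol kappa. After 15 min at room temperature, substrate was added to 50 nM final. Fluorescence was then measured kinetically at 0 and 10 min.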
POLB inh – blocks human DNA polymerase beta activity | P06746 | Pol beta primer extension/strand displacement, fluorescence kinetic | Potency, µM (top dose mostly 114 µM), for the others: at the highest dose activity change, negative = inhibition, usual class: inhibitors | actives 1.3% (n = 340,000); further: on the % scale 0 is the no-effect control and ±100 the full control effect
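Curves were derived by four-parameter Hill fits of normalized qHTS data. The kinetic fluorescent primer-extension read was taken at 0 and 10 min after 50 nM substrate, following a 15 min room-temperature preincubation of 10 nM enzyme with compounds.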
Numbers without * were called inactive; ? = inconclusive; · = no result given; [ ] = another dose, or the depositor's remark. The call rests on the fitted dose curve; in most records, active means well fitted curve in the direction sought with a large enough effect; inconclusive means small, poorly fitted or top-dose-only effect, or another doubt; inactive means no such curve, though single readings can be large; an effect the other way counts as inactive or inconclusive. Potency means the concentration at half of the fitted maximal effect.

SMILES | L3MBTL1 block | Pol iota inh | Pol eta inh | Pol kappa inh | POLB inh
COc1ccc(/C=C2\SC(=S)N(CCCC(=O)NNC(=O)c3ccccc3O)C2=O)cc1 | -2% | 55% | 8% | -20% | 4%
CS(=O)(=O)Nc1cccc(-c2nc(Nc3ccccc3)c3ccccc3n2)c1 | · | · | · | -7%[60.1 µM] | ·
O=C(CSc1oc(-c2ccco2)nc1S(=O)(=O)c1ccc(Cl)cc1)c1ccc(Cl)cc1 | · | ? | -3% | 50µM* | 1%
Cc1ccccc1CNC(=O)C(C)N(c1ccccc1)S(C)(=O)=O (configuration not stated) | · | 30% | -14% | 12% | -2%
CCCCc1nc2sc3c(SCC(=O)NCc4ccco4)ncnc3c2c2c1CCC2 | -26% | -15% | 22µM* | -21% | ?
O=c1cc(-c2ccc(O)c(O)c2)oc2cc(O[C@@H]3O[C@H](CO)[C@@H](O)[C@H](O)[C@H]3O)cc(O)c12 | 4µM* | 6.3µM* | 8.9µM* | 2.5µM* | ·
COc1ccc(/C=N/NC(=O)c2cc(-c3cccn3C)n[nH]2)cc1OC | -16% | ? | ? | ? | 8.9µM*
CC(=O)N(C1=C(N)C(=O)c2ccccc2C1=O)C(C)C | 6% | 37% | 3% | -8% | 39%
COc1cccc(CNC(=O)COC(=O)CCS(=O)(=O)c2ccc(C)cc2)c1 | -10% | 10% | -9% | -9% | ·
N#CC(C#N)=C1C=C2C=C(N3CCCCC3)CCC2CC1 (configuration not stated) | -9% | ? | 79µM* | -7% | 50µM*
CCC(C(=O)NCCc1ccc(OC)c(OC)c1)n1nc(C)c2sc3ccccc3c2c1=O (configuration not stated) | · | ? | -11% | -15% | ?
O=C1c2cccnc2C(=O)N1CO | -2% | 4% | -12% | -10% | 36%
Cc1cc(O)ccc1C1(c2ccc(O)cc2C)OC(=O)c2ccccc21 | -3% | 4% | ? | -11% | ?
Nc1nonc1-c1nc2ccccc2n1CC(=O)N/N=C/c1ccc(-c2ccccc2C(=O)O)o1 | -87% | ? | 32µM* | ? | 16µM*
NC(CCC(=O)N[C@@H](CS)C(=O)NCC(=O)O)C(=O)O (some centres not stated) | · | · | · | 4%[60.1 µM] | ·
O=c1c(O[C@H]2O[C@@H](CO)[C@H](O)[C@@H](O)[C@@H]2O)c(-c2ccc(O)cc2)oc2cc(O)cc(O)c12 | -13% | -1% | ? | -8% | ·
C[N+]1(CC(=O)c2ccc(O)c(O)c2)CCOCC1 | · | ? | · | -19% | ·
CCOC(=O)CCCCC(=O)c1[nH]c(=O)[nH]c1CSc1nc(C)cc(=O)[nH]1 | 7.9µM* | 1% | -1% | -5% | -3%
Cc1ccnc2ccc(F)cc12 | · | 10% | · | -8% | ·
Cc1c(Cl)cnc(NC(=O)COC(=O)C(NC(=O)c2ccco2)C(C)C)c1Cl (configuration not stated) | 6%[11.4 µM] | ? | 89µM* | -4% | 45µM*
CCc1cccc(CC)c1NC(=O)CCS(=O)(=O)c1ccc(Br)s1 | · | 2% | -12% | -4% | 20µM*
Cc1ccc(C(=O)N/N=C/c2ccc([N+](=O)[O-])s2)cc1 | -4% | ? | -5% | -15% | 28µM*
COC(=O)c1ccc(COC(=O)C2CCN(S(=O)(=O)c3c(C)cc(C)cc3C)CC2)o1 | · | · | -12% | · | ·
O=C(CSc1nc(-c2ccco2)nc2cc(=O)[nH]n12)Nc1ccc(F)cc1 | · | ? | 2% | -17% | 40µM*
c1csc(Cc2nn3c(-c4ccncc4)nnc3s2)c1 | ? | 20µM* | ? | 40µM* | 32µM*
Cc1cn(C)c(CC(=O)N2CCN(c3cccc(C(F)(F)F)c3)CC2)c1C(=O)O | · | 89µM* | -9% | 5%[60.1 µM] | 1%
Cc1c(C(=O)N/N=C/c2ccc(-c3ccccc3[N+](=O)[O-])o2)sc(N)c1C#N | -2% | 56µM* | 14µM* | -12% | -6%
CC(C)CC(C(=O)Nc1cccc(O)c1)N1C(=O)c2ccccc2C1=O (configuration not stated) | 5% | -4% | -7% | -19% | 8%
N#Cc1c(-c2cccc(Br)c2)cc(-c2ccco2)[nH]c1=O | ? | ? | 50µM* | -38% | 18µM*
COc1ccc2c(c1)Cc1sc(NC(=O)c3ccccc3C)nc1-2 | · | 3.5µM* | · | -10% | 12%
